Data: PubChem BioAssay (NCATS)
Records with an inconclusive call do not appear. Active and inactive are the calls of the source. Unless noted, calls come from the whole dose curve; as a rule, active = well fitted curve in the direction sought with a large enough effect; inconclusive = small, poorly fitted or top-dose-only effect, or another doubt; inactive = no such curve, though single readings can be large; an effect the other way counts as inactive or inconclusive.

Legend:
MKL-2 = assay: qHTS assay to identify novel small-molecules to repurpose for Merkel cell carcinoma treatment (AID 1296009); conditions: MCC and control cell lines, CellTiter-Glo viability, 72 h; series mostly up to 46 µM; note: nearly all actives have a fitted effect of over 60% in size; note: potency is the fitted concentration of half-maximal effect
How it was run: (§1)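 Cells were treated for 72 hr at 37 degree celsius with compounds in 8- or 11-point dose response. Viability was read by CellTiter-Glo luminescence, normalized to no-cell (cytotoxicity) and DMSO controls.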

UISO = assay: as above; conditions: MCC and control cell lines, CellTiter-Glo viability, 72 h; series mostly up to 46 µM
How it was run: as §1

WaGa = assay: as above; conditions: MCC and control cell lines, CellTiter-Glo viability, 72 h; series mostly up to 46 µM
How it was run: as §1

C33A = assay: Primary qHTS to identify gynecologic anti-cancer compounds using libraries of approved drugs and bioactive compounds (AID 1345084); conditions: Gynecologic cancer cell panel viability, ATPlite luminescence, 48 h; series mostly up to 57.5 µM; note: nearly all actives have a fitted effect of over 55% in size; note: potency is the fitted concentration of half-maximal effect
How it was run: (§2)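 ATP-based viability (ATPlite), 1,000 cells/well, 16 h pre-incubation, 48 h compound at 37 C, 5% CO2, 15 min RT before read.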

Es-2 = assay: as above; conditions: Gynecologic cancer cell panel viability, ATPlite luminescence, 48 h; series mostly up to 57.5 µM
How it was run: as §2

HeLa = assay: as above; conditions: Gynecologic cancer cell panel viability, ATPlite luminescence, 48 h; series mostly up to 57.5 µM
How it was run: as §2

Hek293T = assay: as above; conditions: Gynecologic cancer cell panel viability, ATPlite luminescence, 48 h, control line for the selectivity index; series mostly up to 57.5 µM
How it was run: as §2

JEG-3 = assay: as above; conditions: Gynecologic cancer cell panel viability, ATPlite luminescence, 48 h; series mostly up to 57.5 µM
How it was run: as §2

OV90 = assay: as above; conditions: Gynecologic cancer cell panel viability, ATPlite luminescence, 48 h; series mostly up to 57.5 µM
How it was run: as §2

PA-1 = assay: as above; conditions: Gynecologic cancer cell panel viability, ATPlite luminescence, 48 h; series mostly up to 57.5 µM
How it was run: as §2

SKOV3 = assay: as above; conditions: Gynecologic cancer cell panel viability, ATPlite luminescence, 48 h; series mostly up to 57.5 µM
How it was run: as §2

Tov-21-G = assay: as above; conditions: Gynecologic cancer cell panel viability, ATPlite luminescence, 48 h; series mostly up to 57.5 µM
How it was run: as §2

Tov112D = assay: as above; conditions: Gynecologic cancer cell panel viability, ATPlite luminescence, 48 h; series mostly up to 57.5 µM
How it was run: as §2

[1] = Drug repurposing screens with cells derived from glioblastoma tumor samples (AID 1345199); conditions: GBM patient neurospheres viability, ATP luminescence, 48 h; note: nearly all actives have a fitted effect of over 40% in size; note: potency is the fitted concentration of half-maximal effect; for activity, negative = cell killing: % is set by controls: 0 for no effect and ±100 for the full control effect
How it was run: (§3)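 Four patient lines of CD133+ GBM neurospheres were screened at several concentrations; hits were retested in those lines plus three slower-growing GBM lines, using 48-hour treatment and ATP-based viability.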

CASKI = assay: Primary qHTS to identify gynecologic anti-cancer compounds using libraries of approved drugs and bioactive compounds (AID 1345084); conditions: Gynecologic cancer cell panel viability, ATPlite luminescence, 48 h; series mostly up to 57.5 µM; note: nearly all actives have a fitted effect of over 55% in size; note: potency is the fitted concentration of half-maximal effect
How it was run: as §2

NIH3T3 = assay: qHTS assay to identify novel small-molecules to repurpose for Merkel cell carcinoma treatment (AID 1296009); conditions: MCC and control cell lines, CellTiter-Glo viability, 72 h; at 44.8 µM (top of the series) unless noted; note: nearly all actives have a fitted effect of over 60% in size; note: potency is the fitted concentration of half-maximal effect
How it was run: as §1

astro = assay: Drug repurposing screens with cells derived from glioblastoma tumor samples (AID 1345199); conditions: viability, ATP luminescence, 48 h; series mostly up to 45.9 µM; note: nearly all actives have a fitted effect of over 40% in size; note: potency is the fitted concentration of half-maximal effect; for activity, negative = cell killing: % is set by controls: 0 for no effect and ±100 for the full control effect
How it was run: as §3

CAOV3 = assay: Primary qHTS to identify gynecologic anti-cancer compounds using libraries of approved drugs and bioactive compounds (AID 1345084); conditions: Gynecologic cancer cell panel viability, ATPlite luminescence, 48 h; series mostly up to 57.5 µM; note: nearly all actives have a fitted effect of over 55% in size; note: potency is the fitted concentration of half-maximal effect
How it was run: as §2

[2] = molecular target: Nuclear receptor subfamily 1 group I member 2 (Rattus norvegicus) (UniProt Q9R1A7); assay: qHTS assay for small molecule activators of the rat pregnane X receptor (rPXR) signaling pathway (AID 651751; call rule not given here; note: 0% is about no effect); conditions: rPXR reporter cells, luciferase (One-Glo), 24 h
Nuclear receptor subfamily 1 group I member 2 (Rattus norvegicus), sequence (Q9R1A7 whole entry, looked up): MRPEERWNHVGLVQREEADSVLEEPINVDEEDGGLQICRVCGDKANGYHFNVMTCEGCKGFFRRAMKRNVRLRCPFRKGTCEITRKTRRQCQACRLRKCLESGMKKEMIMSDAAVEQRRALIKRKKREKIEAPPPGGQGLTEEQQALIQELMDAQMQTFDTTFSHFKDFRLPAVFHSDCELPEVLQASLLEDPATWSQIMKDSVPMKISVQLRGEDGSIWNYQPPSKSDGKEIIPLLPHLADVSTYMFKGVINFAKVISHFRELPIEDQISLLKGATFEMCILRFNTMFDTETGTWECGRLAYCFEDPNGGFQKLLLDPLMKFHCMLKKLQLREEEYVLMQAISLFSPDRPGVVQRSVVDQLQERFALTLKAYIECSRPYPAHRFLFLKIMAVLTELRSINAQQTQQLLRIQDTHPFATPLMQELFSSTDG

[3] = at 45.9 µM (top of the series), tumour line B
[4] = at 45.9 µM (top of the series), tumour line D
[5] = at 46.1 µM (top of the series), tumour line C
[6] = at 46 µM (top of the series), tumour line A

Cc1ccc(O)c(-n2nc3ccccc3n2)c1
active: Potency (OV90) 3.55 µM
inactive: Potency (MKL-2) | Potency (UISO) | Potency (WaGa) | Potency (C33A) | Potency (Es-2) | Potency (HeLa) | Potency (Hek293T) | Potency (JEG-3) | Potency (PA-1) | Potency (SKOV3) | Potency (Tov-21-G) | Potency (Tov112D) | activity, negative = cell killing [1, 3] -17.2% | activity, negative = cell killing [1, 4] -17.5% | activity, negative = cell killing [1, 5] -2.87%

COC(=O)C1=C(C)NC(C)=C(C(=O)OCC(C)C)C1c1ccccc1[N+](=O)[O-] (stereo unspecified)
active: Potency (MKL-2) 5.96 µM | Potency (UISO) 23.7 µM | Potency (WaGa) 21.1 µM | Potency ([1]; tumour line A) 10 µM | Potency ([1]; tumour line D) 14.1 µM
inactive: Potency (C33A) | Potency (CASKI) | Potency (Es-2) | Potency (HeLa) | Potency (Hek293T) | Potency (JEG-3) | Potency (OV90) | Potency (PA-1) | Potency (Tov-21-G) | Potency (Tov112D) | activity, negative = cell killing [1, 5] -13.4%

O=C(CCN1CCN(CCO)CC1)N1c2ccccc2Sc2ccc(C(F)(F)F)cc21
active: Potency ([1]; tumour line A) 11.2 µM
inactive: Potency (MKL-2) | Potency (UISO) | Potency (WaGa) | Potency (C33A) | Potency (CASKI) | Potency (Es-2) | Potency (HeLa) | Potency (Hek293T) | Potency (JEG-3) | Potency (OV90) | Potency (PA-1) | Potency (SKOV3) | Potency (Tov-21-G) | Potency (Tov112D) | activity, negative = cell killing [1, 3] -17.6%

COC(=O)C1=C(C)NC(C)=C(C(=O)OCC(C)=O)C1c1ccccc1[N+](=O)[O-] (stereo unspecified)
inactive: Potency (C33A) | Potency (CASKI) | Potency (Es-2) | Potency (Hek293T) | Potency (JEG-3) | Potency (OV90) | Potency (PA-1) | Potency (SKOV3) | Potency (Tov-21-G) | Potency (Tov112D)
active: Potency (MKL-2) 10.6 µM

O=C(/C=C/c1ccccc1)NCCO
inactive: Potency (MKL-2) | Potency (UISO) | Potency (WaGa) | Potency (C33A) | Potency (CASKI) | Potency (Es-2) | Potency (HeLa) | Potency (Hek293T) | Potency (JEG-3) | Potency (OV90) | Potency (PA-1) | Potency (SKOV3) | Potency (Tov-21-G) | Potency (Tov112D) | activity, negative = cell killing [1, 3] -16.2% | activity, negative = cell killing [1, 4] -5.87% | activity, negative = cell killing [1, 5] -18.2%

CC(=O)O[C@H]1C[C@@]2(C)[C@@H](C[C@@H](O)[C@H]3[C@@]4(C)CC[C@@H](O)[C@@H](C)[C@@H]4CC[C@@]32C)/C1=C(\CCC=C(C)C)C(=O)O
inactive: outcome (NIH3T3) | Potency (C33A) | Potency (CASKI) | Potency (Es-2) | Potency (HeLa) | Potency (Hek293T) | Potency (JEG-3) | Potency (OV90) | Potency (PA-1) | Potency (SKOV3) | Potency (Tov-21-G) | Potency (Tov112D) | activity, negative = cell killing [1, 3] -17.2% | activity, negative = cell killing [1, 4] 1.56% | activity, negative = cell killing [1, 5] -26.3%

CCC1C(=O)OCC1Cc1cncn1C (stereo unspecified)
inactive: Potency (MKL-2) | Potency (UISO) | Potency (WaGa) | Potency (C33A) | Potency (CASKI) | Potency (Es-2) | Potency (HeLa) | Potency (Hek293T) | Potency (JEG-3) | Potency (OV90) | Potency (PA-1) | Potency (SKOV3) | Potency (Tov-21-G) | Potency (Tov112D) | activity, negative = cell killing [1, 3] -2.95% | activity, negative = cell killing [1, 4] -8.25% | activity, negative = cell killing [1, 6] -25.3% | activity, negative = cell killing [1, 5] -11.8% | Potency (astro)

C[C@H](O)[C@H](O)[C@H]1CNc2nc(N)[nH]c(=O)c2N1
inactive: outcome (NIH3T3) | Potency (C33A) | Potency (CAOV3) | Potency (CASKI) | Potency (Es-2) | Potency (HeLa) | Potency (Hek293T) | Potency (JEG-3) | Potency (OV90) | Potency (PA-1) | Potency (SKOV3) | Potency (Tov-21-G) | Potency (Tov112D) | activity, negative = cell killing [1, 3] -2.46% | activity, negative = cell killing [1, 4] 16.1% | activity, negative = cell killing [1, 6] -18.9% | activity, negative = cell killing [1, 5] 11.1%

CC(C)OC(=O)c1cc(C(=O)OC(C)C)cc([N+](=O)[O-])c1
inactive: Potency (MKL-2) | Potency (UISO) | Potency (WaGa) | Potency (C33A) | Potency (CASKI) | Potency (Es-2) | Potency (HeLa) | Potency (Hek293T) | Potency (JEG-3) | Potency (OV90) | Potency (PA-1) | Potency (Tov-21-G) | Potency (Tov112D) | activity, negative = cell killing ([1]; at 91.6 µM (top of the series), tumour line A) -39.8% | activity, negative = cell killing ([1]; at 91.6 µM (top of the series), tumour line B) -8.41% | activity, negative = cell killing ([1]; at 91.6 µM (top of the series), tumour line D) -19.6% | activity, negative = cell killing ([1]; at 99.2 µM (top of the series), tumour line C) 10.5% | Potency (astro) | max response [2] 14.5%

Oc1c(Br)cc(Br)c2cccnc12
active: Potency (MKL-2) 4.22 µM | Potency (UISO) 7.5 µM | Potency (WaGa) 11.9 µM
inactive: Potency (C33A) | Potency (CAOV3) | Potency (CASKI) | Potency (HeLa) | Potency (JEG-3)

CC1(C)S[C@@H]2[C@H](NC(=O)[C@H](N)c3ccc(O)cc3)C(=O)N2[C@H]1C(=O)O
inactive: outcome (NIH3T3) | Potency (CAOV3) | Potency (CASKI) | Potency (Es-2) | Potency (HeLa) | Potency (Hek293T) | Potency (JEG-3) | Potency (OV90) | Potency (PA-1) | Potency (SKOV3) | Potency (Tov-21-G) | Potency (Tov112D) | activity, negative = cell killing [1, 3] 2.03% | activity, negative = cell killing [1, 4] 3.17% | activity, negative = cell killing [1, 6] -16.6% | activity, negative = cell killing [1, 5] -0.658% | Potency (astro)

CCNC(=O)[C@H]1O[C@@H](n2cnc3c(N)nc(NCCc4ccc(CCC(=O)O)cc4)nc32)[C@H](O)[C@@H]1O
inactive: Potency (C33A) | Potency (CASKI) | Potency (Es-2) | Potency (HeLa) | Potency (Hek293T) | Potency (JEG-3) | Potency (OV90) | Potency (PA-1) | Potency (SKOV3) | Potency (Tov-21-G) | Potency (Tov112D)

Nc1cc(-c2ccncc2)c[nH]c1=O
inactive: Potency (UISO) | Potency (WaGa) | Potency (C33A) | Potency (CAOV3) | Potency (CASKI) | Potency (Es-2) | Potency (HeLa) | Potency (Hek293T) | Potency (JEG-3) | Potency (OV90) | Potency (PA-1) | Potency (Tov-21-G) | Potency (Tov112D) | activity, negative = cell killing [1, 3] -15% | activity, negative = cell killing [1, 4] 3.16% | activity, negative = cell killing [1, 6] -22.8% | activity, negative = cell killing [1, 5] -16.3% | Potency (astro) | max response [2] -2.86%
